Source: PubChem BioAssay AID1159580 (chemical genetic matrix, 2015)
Values joined by “and” are separate entries in the source; they are usually repeats but may differ in a detail not shown here. Equal entries are not always repeated. Hit rate of the full screen: of about 5,500 compounds, about 2,000 (36%) were called active. Another 18% or so got no clear call; they are omitted. Cut-off read from the data, not from the text of the source: active = normalized growth mostly below about 0.91 (no sharp cut-off); inconclusive = no clear call, values can overlap the other calls; inactive = mostly above about 0.92. Some of the results follow.

Experiment: chemical genetic growth profiling, strain panel (AID 1159580);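 note: tested at 20 µM; growth read once vehicle control cultures reached saturation at 30 °C; 1 = growth at the plate median or of vehicle wells; lower values mean less growth of the strain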
Conditions: growth OD

Measured: normalized growth

CN(C)CCC(c1ccc(Br)cc1)c1ccccn1 (centres undefined)
inactive: S. cerevisiae deletion strains, locus YKL009W, strain mrt4, active compounds read low 0.99 | S. cerevisiae deletion strains, locus YKL068W, active compounds read low 1.01 | S. cerevisiae deletion strains, locus YKL085W, strain MDH1 (second series), active compounds read low 1.02 | S. cerevisiae deletion strains, locus YKL085W, strain MDH1, active compounds read low 1.02 | S. cerevisiae deletion strains, locus YKL160W, strain elf1, active compounds read low 0.981 | S. cerevisiae deletion strains, locus YKL190W, strain CNB1, active compounds read low 0.995 | S. cerevisiae deletion strains, locus YKR001C, strain vps1, active compounds read low 0.964 | S. cerevisiae deletion strains, locus YKR026C, strain gcn3, active compounds read low 0.986 | S. cerevisiae deletion strains, locus YLL001W, strain dnm1, active compounds read low 0.998 | S. cerevisiae deletion strains, locus YLL026W, active compounds read low 0.987 | S. cerevisiae deletion strains, locus YLL041C, strain sdh2, active compounds read low 0.981 | S. cerevisiae deletion strains, locus YLR027C, strain aat2, active compounds read low 0.99 | S. cerevisiae deletion strains, locus YLR039C, strain RIC1, active compounds read low 0.999 | S. cerevisiae deletion strains, locus YLR058C, strain SHM2, active compounds read low 0.991 | S. cerevisiae deletion strains, locus YLR102C, strain apc9, active compounds read low 0.992 | S. cerevisiae deletion strains, locus YLR113W, strain HOG1, active compounds read low 1.01 | S. cerevisiae deletion strains, locus YLR221C, strain rsa3, active compounds read low 0.999 | S. cerevisiae deletion strains, locus YLR258W, strain gsy2, active compounds read low 0.969 | S. cerevisiae deletion strains, locus YLR262C, strain YPT6 (second series), active compounds read low 0.999 | S. cerevisiae deletion strains, locus YLR262C, strain YPT6, active compounds read low 1.03 | S. cerevisiae deletion strains, locus YLR268W, strain sec22, active compounds read low 0.956 | S. cerevisiae deletion strains, locus YLR320W, strain mms22, active compounds read low 1.03 | S. cerevisiae deletion strains, locus YLR330W, strain CHS5, active compounds read low 0.992 | S. cerevisiae deletion strains, locus YLR342W, strain FKS1 (second series), active compounds read low 0.985 | S. cerevisiae deletion strains, locus YLR342W, strain FKS1, active compounds read low 0.986 | S. cerevisiae deletion strains, locus YLR357W, strain rsc2, active compounds read low 0.972 | S. cerevisiae deletion strains, locus YLR370C, strain arc18, active compounds read low 0.982 | S. cerevisiae deletion strains, locus YLR371W, strain rom2, active compounds read low 0.989 | S. cerevisiae deletion strains, locus YLR384C, strain iki3, active compounds read low 0.989 | S. cerevisiae deletion strains, locus YLR418C, strain cdc73, active compounds read low 0.95 | S. cerevisiae deletion strains, locus YML016C, strain PPZ1, active compounds read low 0.986 | S. cerevisiae deletion strains, locus YML032C, strain rad52, active compounds read low 0.966 | S. cerevisiae deletion strains, locus YML120C, strain ndi1, active compounds read low 0.981 | S. cerevisiae deletion strains, locus YML124C, strain tub3, active compounds read low 0.987 | S. cerevisiae deletion strains, locus YMR058W, strain fet3, active compounds read low 1.01 | S. cerevisiae deletion strains, locus YMR078C, strain ctf18, active compounds read low 0.974 | S. cerevisiae deletion strains, locus YMR125W, strain sto1, active compounds read low 0.936 | S. cerevisiae deletion strains, locus YMR129W, active compounds read low 0.982 | S. cerevisiae deletion strains, locus YMR205C, strain PFK2, active compounds read low 0.997 | S. cerevisiae deletion strains, locus YMR223W, strain ubp8, active compounds read low 1.01 | S. cerevisiae deletion strains, locus YMR231W, strain pep5, active compounds read low 0.978 | S. cerevisiae deletion strains, locus YMR263W, strain SAP30, active compounds read low 0.976 | S. cerevisiae deletion strains, locus YMR307W, strain GAS1, active compounds read low 1.01 | S. cerevisiae deletion strains, locus YNL067W, strain RPL9B, active compounds read low 0.977 | S. cerevisiae deletion strains, locus YNL071W, strain lat1, active compounds read low 0.98 | S. cerevisiae deletion strains, locus YNL128W, strain TEP1, active compounds read low 0.988 | S. cerevisiae deletion strains, locus YNL153C, strain GIM3, active compounds read low 0.981 | S. cerevisiae deletion strains, locus YNL175C, strain NOP13, active compounds read low 1 | S. cerevisiae deletion strains, locus YNL183C, strain NPR1, active compounds read low 0.942 | S. cerevisiae deletion strains, locus YNL197C, strain WHI3, active compounds read low 1.01 | S. cerevisiae deletion strains, locus YNL209W, strain ssb2, active compounds read low 0.993 | S. cerevisiae deletion strains, locus YNL224C, strain SQS1, active compounds read low 1 | S. cerevisiae deletion strains, locus YNL233W, strain BNI4, active compounds read low 0.988 | S. cerevisiae deletion strains, locus YNL248C, strain rpa49, active compounds read low 0.952 | S. cerevisiae deletion strains, locus YNL250W, strain rad50, active compounds read low 0.978 | S. cerevisiae deletion strains, locus YNL271C, strain bni1, active compounds read low 0.984 | S. cerevisiae deletion strains, locus YNL298W, strain CLA4, active compounds read low 0.985 | S. cerevisiae deletion strains, locus YNL307C, strain MCK1, active compounds read low 0.989 | S. cerevisiae deletion strains, locus YNL322C, strain KRE1 (second series), active compounds read low 0.971 | S. cerevisiae deletion strains, locus YNL322C, strain KRE1, active compounds read low 0.991 and 1.02 | S. cerevisiae deletion strains, locus YNR049C, strain mso1, active compounds read low 0.968 | S. cerevisiae deletion strains, locus YNR052C, strain pop2, active compounds read low 0.989 | S. cerevisiae deletion strains, locus YOL006C, strain TOP1, active compounds read low 0.973 | S. cerevisiae deletion strains, locus YOL012C, strain htz1 0.603 | S. cerevisiae deletion strains, locus YOL147C, strain pex11, active compounds read low 0.983 | S. cerevisiae deletion strains, locus YOR001W, strain rrp6, active compounds read low 0.986 | S. cerevisiae deletion strains, locus YOR061W, strain CKA2, active compounds read low 0.99 | S. cerevisiae deletion strains, locus YOR069W, strain VPS5, active compounds read low 0.992 | S. cerevisiae deletion strains, locus YOR070C, strain gyp1, active compounds read low 0.99 | S. cerevisiae deletion strains, locus YOR080W, strain dia2, active compounds read low 0.975 | S. cerevisiae deletion strains, locus YOR083W, strain WHI5 (second series), active compounds read low 1.01 | S. cerevisiae deletion strains, locus YOR083W, strain WHI5, active compounds read low 0.928 | S. cerevisiae deletion strains, locus YOR106W, strain vam3, active compounds read low 0.966 | S. cerevisiae deletion strains, locus YOR136W, strain idh2, active compounds read low 1 | S. cerevisiae deletion strains, locus YOR144C, strain elg1, active compounds read low 0.99 | S. cerevisiae deletion strains, locus YOR184W, strain ser1, active compounds read low 0.98 | S. cerevisiae deletion strains, locus YOR231W, strain MKK1, active compounds read low 0.986 | S. cerevisiae deletion strains, locus YOR265W, strain rbl2, active compounds read low 0.99 | S. cerevisiae deletion strains, locus YOR270C, strain vph1, active compounds read low 0.981 | S. cerevisiae deletion strains, locus YOR290C, strain snf2, active compounds read low 0.97 | S. cerevisiae deletion strains, locus YOR316C, strain cot1, active compounds read low 0.987 | S. cerevisiae deletion strains, locus YPL051W, strain arl3, active compounds read low 0.991 | S. cerevisiae deletion strains, locus YPL055C, strain LGE1, active compounds read low 1 and 1.01 | S. cerevisiae deletion strains, locus YPL078C, strain atp4, active compounds read low 0.985 | S. cerevisiae deletion strains, locus YPL106C, strain sse1, active compounds read low 0.936 | S. cerevisiae deletion strains, locus YPL240C, strain hsp82, active compounds read low 0.991 | S. cerevisiae deletion strains, locus YPL241C, strain CIN2, active compounds read low 0.992 and 1.01 | S. cerevisiae deletion strains, locus YPL256C, strain CLN2, active compounds read low 0.96 | S. cerevisiae deletion strains, locus YPR119W, strain clb2, active compounds read low 0.998 | S. cerevisiae deletion strains, locus YPR141C, strain kar3, active compounds read low 0.979 | S. cerevisiae deletion strains, locus YPR163C, strain tif3, active compounds read low 0.987 | S. cerevisiae deletion strains, locus YPR167C, strain met16, active compounds read low 0.987 | S. cerevisiae deletion strains, strain wtn01, active compounds read low 0.95 | S. cerevisiae strains, strain wild type, active compounds read low 0.987
